Sm TGR inh = blocks Schistosoma mansoni thioredoxin glutathione reductase; Q962Y6; purified TGR, DTNB reduction, TNB absorbance 405 nm; Potency, µM (highest dose often 114 µM), for inactives: at the top dose activity change, negative = inhibition, hits mostly inhibitors; actives 3% (n = 360,000); also: potency is read from the fitted curve at half-maximal effect; % is scaled to controls: 0 for no effect and ±100 for the full control effect; nearly all actives have a fitted effect of over 60% in size
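TGR 20 nM + NADPH 100 uM (dispensed conc.), cpd preinc 15 min RT; start with NADPH (500 uM addition) then DTNB (15 mM addition). Kinetic TNB absorbance, 405 nm filter. Four-parameter Hill fit across titration.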
Shiga toxin inh = Shiga toxin inhibition; inhibition, % at 38.7 µM; Vero cells, Shiga toxin protein synthesis inhibition reporter; actives 9.2% (n = 290,000); in the data active = inhibition mostly above about 28%, no sharp cut-off; inactive = mostly below about 43%; also: 0% is about no effect
CHX counter = affects cycloheximide protein synthesis inhibition readout, counter-screen | cell reporter, cycloheximide protein synthesis inhibition counterscreen | max response, % | actives 12% (n = 300,000); in the data active = max response mostly above about 13%, no sharp cut-off; inactive = mostly below about 14%; also: read at 38.3 µM for the half of the compounds with a filed dose; 0% is about no effect
LmPK inh = blocks Leishmania mexicana pyruvate kinase activity | purified LmPK, Kinase-Glo ATP luminescence, 1 h | Potency, µM (series often up to 57.5 µM), for inactives: at the top dose activity change, negative = inhibition, most hits filed as inhibitors | actives 0.37% (n = 290,000) | AID 1721; also: potency is read from the fitted curve at half-maximal effect; % is scaled to controls: 0 for no effect and ±100 for the full control effect
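0.1 nM LmPK, 0.5 mM PEP, 0.1 mM ADP; 50 mM imidazole pH 7.2, 7 mM MgCl2, 50 mM KCl; 1 h RT. Kinase-Glo luminescence readout, normalized to no-enzyme (full inhibition) and uninhibited wells.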
Giardia FBPA inh = blocks Giardia fructose-bisphosphate aldolase activity; A8B2U2; purified Giardia FBPA; Potency, µM (doses to about 59.6 µM), for inactives: at the top dose activity, negative = inhibition, actives largely listed as inhibitors; actives 0.71% (n = 290,000); AID 2451; also: potency is read from the fitted curve at half-maximal effect; % is scaled to controls: 0 for no effect and ±100 for the full control effect; nearly all actives have a fitted effect of over 55% in size
Target sequence (A8B2U2 whole entry, looked up): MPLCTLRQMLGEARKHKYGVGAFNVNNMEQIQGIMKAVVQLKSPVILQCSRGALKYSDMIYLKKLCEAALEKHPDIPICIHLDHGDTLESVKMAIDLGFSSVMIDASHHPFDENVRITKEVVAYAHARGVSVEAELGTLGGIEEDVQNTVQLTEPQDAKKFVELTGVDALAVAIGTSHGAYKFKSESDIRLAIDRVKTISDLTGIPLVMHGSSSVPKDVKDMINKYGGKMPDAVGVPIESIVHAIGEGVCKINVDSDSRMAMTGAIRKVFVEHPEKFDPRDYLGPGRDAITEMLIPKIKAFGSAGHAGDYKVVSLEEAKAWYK
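40 nM FBPA preincubated 10 min at RT with compound (up to 57.5 uM final), then substrate plus GAPDH/TPI/NAD/arsenate coupling and diaphorase/resazurin added. Fluorescence read after 20 min at RT, 525/598 nm.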
TbPYK inhibitor = T. brucei pyruvate kinase inhibition; Q57TT1; TbPYK enzyme, Kinase-Glo Plus ATP luminescence, 45 min; Potency, µM (series often up to 76.8 µM), inactives show at the highest dose activity, negative = inhibition, most hits filed as inhibitors; actives 0.12% (n = 410,000); also: potency is read from the fitted curve at half-maximal effect; % is scaled to controls: 0 for no effect and ±100 for the full control effect; nearly all actives have a fitted effect of over 50% in size
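Luminescence from Kinase-Glo Plus, added after a 45-minute room-temperature reaction, served as the end-point read-out. The enzyme and substrate were preincubated with compound before ADP (130 uM final) initiated turnover. Concentration-effect curves came from normalized qHTS data.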
* = called active by the depositor; u = inconclusive; x = no result shown; [ ] = another dose, or the depositor's remark. Many of the other results were omitted from the sample, so hits are more common in it than they were. Unless noted, calls follow the shape of the dose curve; as a rule, active = well fitted curve in the direction sought with a large enough effect; inconclusive = small, poorly fitted or top-dose-only effect, or another doubt; inactive = no such curve, though single readings can be large; an effect the other way counts as inactive or inconclusive.

SMILES	Sm TGR inh	Shiga toxin inh	CHX counter	LmPK inh	Giardia FBPA inh	TbPYK inhibitor
O=C(O)C1(C(=O)O)CCC1.[NH2-].[NH2-].[Pt+2]	x	-10	-4	x	14µM*	x
O=c1[nH]c2ccc(NCc3ccc(F)cc3)cc2[nH]1	u	41*	13*	0%	-8%	-4%
COc1cnc(-c2ccccn2)nc1Oc1ccc(F)cc1F	5%	40	33*	7%	-9%	2%
Cc1nn(CC(=O)c2cccc(Cl)c2)c(C)c1[N+](=O)[O-]	-9%	23	24*	3%	-2%	-5%
CC(=O)c1cccc(NC(=O)C(=O)Nc2cccc3ccccc23)c1	-13%	32*	22*	9%	5%	6%
COc1ccc(OC)c(NC(=O)c2c(NCc3sccc3C)sc3c2CCCCC3)c1	20µM*	x	x	x	x	u
COc1ccccc1CCNC(=O)C(=O)NCC(c1cccs1)S(=O)(=O)c1ccc(C)cc1 (configuration not stated)	u	x	x	x	x	0%
CN1CCN(CC#CCOc2ccc(Cl)cc2)CC1	2%	x	21*	-3%	u	1%
CCOC(=O)c1cnc(-n2nc(C)cc2C)nc1Nc1ccc(C)cc1	1%	6	8	1%	13%	-4%
CCN(CCO)c1ncnc2c1sc1nc(C(C)C)c3c(c12)CC(C)(C)OC3	-6%	-5	-4	2%	-8%	4%
O=C(NC(=S)N1C[C@H]2C[C@H](C1)c1cccc(=O)n1C2)c1ccc(Cl)cc1	-2%	-5	-1	-15%	u	-19%
C/C(=N\NC(=O)c1ccc(CN2CCOCC2)cc1)c1ccc(NC(=O)c2ccccc2)cc1	1%	63*	41*	-16%	0%	-4%
COc1ccc(C(=O)CC(C#N)c2ccc3c(c2)OCO3)cc1OC (configuration not stated)	x	x	x	x	x	2%
Cc1ccc(CNS(=O)(=O)c2c(C(=O)N3CCCCCC3)c(C)n(C)c2C)cc1	1%	-9	-8	13%	-16%	0%
Cc1cc(C)cc(NC(=S)Nc2cccc3cnccc23)c1	u	-17	6	9%	u	4%
CCCC(=O)c1cc(CP(=O)(OCC)OCC)oc1C	28µM*	10	-1	-3%	-5%	u
COc1ccc(CCNC(=O)COc2ccc3c(C)cc(=O)oc3c2)cc1	x	x	x	x	x	14%
CCOC(=O)c1ccc(NC(=O)C2C3C=CC(O3)C2C(=O)O)cc1 (configuration not stated)	56µM*	29	13	3%	12%	x
C/C(CC(=O)Nc1ccc(N(C)C)cc1)=N\NC(=O)c1ccc(F)cc1	-32%	36*	31*	1%	-11%	-1%
CN(C(=O)CSc1cn(CC(=O)N2CCCCC2)c2ccccc12)c1ccccc1	4%	x	x	x	x	-10%
CCN(CC)c1ccc(NC(=O)c2cccnc2)cc1	0%	61*	39*	-7%	-8%	-1%
CN(Cc1cccs1)C(=O)c1ccc(S(=O)(=O)NCc2ccco2)cc1	u	26	27*	0%	0%	3%
CCCOc1ncnc2c1[nH]c1ccc(C)cc12	10%	108*	45*	0%	-13%	0%
COC(=O)C1=C(c2ccc(C(C)=O)cc2)C[C@@H]2CC[C@H]1N2C(=O)NC(C)C	35µM*	x	x	x	x	0%
COc1ccc(CNC(=S)N/N=C(/C)c2ccccc2)cc1	14%	84*	49*	7%	-3%	-2%
SMILES	Sm TGR inh	Shiga toxin inh	CHX counter	LmPK inh	Giardia FBPA inh	TbPYK inhibitor
CC(c1ccccc1)n1c(Cn2ncc3ccccc3c2=O)n[nH]c1=S (configuration not stated)	2%	-3	0	-6%	5%	u
Cc1cc(-c2cc(-c3ccc(Cl)cc3)nc(N)c2C#N)co1	3.2µM*	9	-4	-3%	u	u
COc1ccccc1NC(=O)C(=O)N/N=C(\C)CC(=O)Nc1ccccn1	x	23	11	2%	1%	3%
CN(C)c1ccc(C(=O)c2ccc(N(C)C)c(N)c2)cc1N	-3%	75	28*	2%	4%	3%
O=C(NCc1cccnc1)c1ccc(CS(=O)(=O)Cc2ccc(Cl)cc2)o1	u	-4	-1	4%	8%	4%
CCCc1ccc(C(=O)NNC(=O)c2ccc(Br)cc2)cc1	-1%	-4	7	-7%	-1%	-11%
COc1cccc(N2CCN(C(=O)c3cc4c(=O)n(Cc5ccco5)ccc4nc3C)CC2)c1	10µM*	x	x	x	x	-9%
CC(c1ccon1)N(C)Cc1cn[nH]c1-c1ccc(F)cc1F (configuration not stated)	-3%	-3	-1	0%	-6%	-2%
CCOc1ccccc1/C=N/NC(=O)c1cccc(Cl)c1	6%	57*	2	-1%	-3%	1%
Cc1ccc(Cn2c(SCC(=O)NCc3ccccc3)nc3ccsc3c2=O)cc1	0%	x	x	x	x	-9%
COc1ccc(NC(=S)Nc2ncccc2C)c(OC)c1	u	68	63*	1%	-10%	-4%
COc1cc(C(O)c2nc(-c3cc4ccccc4o3)cs2)ccc1F (configuration not stated)	x	x	x	x	x	0%
Cc1ccc(NC(=O)CN(C)S(=O)(=O)c2cccc3nsnc23)c(C)c1	4%	x	x	x	x	1%
CC(CN1CCCCC1)OC(=O)/C=C/c1ccccc1 (configuration not stated)	0%	32	8	-3%	u	1%
CCCCc1n[nH]c2c1/C(=N/O)CC(c1ccccc1)C2 (configuration not stated)	9%	66	27*	0%	1%	-10%
Cc1ccc(NC(=S)NC(=O)c2ccc(Br)o2)c(C)c1	x	61*	29*	1%	-3%	-4%
O=C(Cc1c(F)cccc1Cl)Nc1cc(S(=O)(=O)N2CCOCC2)ccc1N1CCOCC1	-3%	x	x	x	x	2%
Fc1ccc(-c2nnc(-c3ccc(Cl)cc3)o2)cc1	7%[11.4 µM]	46*	18*	1%	3%	-2%
CCCC(=O)n1nc(-c2ccc(Cl)cc2)nc1SC	0%	67*	23*	-7%	-5%	6%
CCN=C(Nc1ccc(Cl)cc1)c1cccnc1	7%	-7	0	-8%	6%	3%
Cc1ccc(NC(=O)CSc2nccn2C2CCCC2)cc1Cl	-13%	x	x	x	x	1%

Assay outcomes deposited in PubChem by National Center for Advancing Translational Sciences (NCATS).
